Test [1] deals with Tyrosine-protein kinase SYK (Homo sapiens) (UniProt P43405). The note with it: at 10 µM.
Test [2] concerns the target T1, Mitogen-activated protein kinase kinase kinase 7 (Homo sapiens) (UniProt O43318).
T1 sequence (whole entry): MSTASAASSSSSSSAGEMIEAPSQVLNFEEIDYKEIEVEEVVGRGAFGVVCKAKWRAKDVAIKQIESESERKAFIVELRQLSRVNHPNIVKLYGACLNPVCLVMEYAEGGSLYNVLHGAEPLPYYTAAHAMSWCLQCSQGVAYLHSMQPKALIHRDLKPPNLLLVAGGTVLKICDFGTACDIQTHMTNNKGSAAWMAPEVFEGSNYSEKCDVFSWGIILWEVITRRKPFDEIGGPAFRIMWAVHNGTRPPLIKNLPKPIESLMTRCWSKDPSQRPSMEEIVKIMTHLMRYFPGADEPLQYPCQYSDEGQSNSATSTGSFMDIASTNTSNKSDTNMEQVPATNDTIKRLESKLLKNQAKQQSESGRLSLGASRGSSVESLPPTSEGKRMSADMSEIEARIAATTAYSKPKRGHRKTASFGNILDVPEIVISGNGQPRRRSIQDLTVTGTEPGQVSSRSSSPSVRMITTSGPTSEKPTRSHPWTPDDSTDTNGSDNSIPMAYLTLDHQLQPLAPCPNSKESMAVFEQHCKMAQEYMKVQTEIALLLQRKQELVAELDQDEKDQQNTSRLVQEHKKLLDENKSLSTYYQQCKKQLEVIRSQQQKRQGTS
As to conditions: at 1 µM.

Test [3] concerns the target T1, Mitogen-activated protein kinase kinase kinase 7 (Homo sapiens). As to conditions: at 10 µM.
In test [4] the target is T2, Serine/threonine-protein kinase TAO1 (Homo sapiens) (UniProt Q7L7X3).
T2 sequence (whole entry): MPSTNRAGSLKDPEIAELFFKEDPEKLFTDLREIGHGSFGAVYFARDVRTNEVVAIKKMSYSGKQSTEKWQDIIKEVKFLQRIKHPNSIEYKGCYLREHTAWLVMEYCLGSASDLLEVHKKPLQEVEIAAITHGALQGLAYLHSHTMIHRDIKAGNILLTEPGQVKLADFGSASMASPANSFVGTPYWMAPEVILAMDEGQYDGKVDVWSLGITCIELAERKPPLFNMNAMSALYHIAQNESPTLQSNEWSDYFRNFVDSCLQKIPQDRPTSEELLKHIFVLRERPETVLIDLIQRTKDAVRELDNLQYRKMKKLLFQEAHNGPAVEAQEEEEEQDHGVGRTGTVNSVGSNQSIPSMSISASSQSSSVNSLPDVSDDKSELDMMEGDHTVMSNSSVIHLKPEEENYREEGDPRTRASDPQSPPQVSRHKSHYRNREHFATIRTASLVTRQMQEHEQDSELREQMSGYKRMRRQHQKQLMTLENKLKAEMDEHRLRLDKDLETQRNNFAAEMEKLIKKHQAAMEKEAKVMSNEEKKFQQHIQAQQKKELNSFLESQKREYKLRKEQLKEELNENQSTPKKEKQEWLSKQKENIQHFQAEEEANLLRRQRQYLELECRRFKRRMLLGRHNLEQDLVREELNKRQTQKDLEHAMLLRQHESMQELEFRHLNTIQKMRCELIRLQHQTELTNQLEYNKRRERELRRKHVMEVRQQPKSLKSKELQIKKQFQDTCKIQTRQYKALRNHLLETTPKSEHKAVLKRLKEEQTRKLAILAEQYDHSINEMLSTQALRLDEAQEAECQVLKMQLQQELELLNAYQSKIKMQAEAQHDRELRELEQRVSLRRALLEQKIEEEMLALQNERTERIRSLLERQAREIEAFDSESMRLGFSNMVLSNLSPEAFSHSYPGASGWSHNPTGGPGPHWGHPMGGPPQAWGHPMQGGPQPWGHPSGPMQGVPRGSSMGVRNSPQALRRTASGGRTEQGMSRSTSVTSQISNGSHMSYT
As to conditions: at 1 µM.

Test [5] has as its target T2, Serine/threonine-protein kinase TAO1 (Homo sapiens). As to conditions: at 10 µM.
Test [6] concerns the target T3, Serine/threonine-protein kinase TAO2 (Homo sapiens) (UniProt Q9UL54).
T3 sequence (whole entry): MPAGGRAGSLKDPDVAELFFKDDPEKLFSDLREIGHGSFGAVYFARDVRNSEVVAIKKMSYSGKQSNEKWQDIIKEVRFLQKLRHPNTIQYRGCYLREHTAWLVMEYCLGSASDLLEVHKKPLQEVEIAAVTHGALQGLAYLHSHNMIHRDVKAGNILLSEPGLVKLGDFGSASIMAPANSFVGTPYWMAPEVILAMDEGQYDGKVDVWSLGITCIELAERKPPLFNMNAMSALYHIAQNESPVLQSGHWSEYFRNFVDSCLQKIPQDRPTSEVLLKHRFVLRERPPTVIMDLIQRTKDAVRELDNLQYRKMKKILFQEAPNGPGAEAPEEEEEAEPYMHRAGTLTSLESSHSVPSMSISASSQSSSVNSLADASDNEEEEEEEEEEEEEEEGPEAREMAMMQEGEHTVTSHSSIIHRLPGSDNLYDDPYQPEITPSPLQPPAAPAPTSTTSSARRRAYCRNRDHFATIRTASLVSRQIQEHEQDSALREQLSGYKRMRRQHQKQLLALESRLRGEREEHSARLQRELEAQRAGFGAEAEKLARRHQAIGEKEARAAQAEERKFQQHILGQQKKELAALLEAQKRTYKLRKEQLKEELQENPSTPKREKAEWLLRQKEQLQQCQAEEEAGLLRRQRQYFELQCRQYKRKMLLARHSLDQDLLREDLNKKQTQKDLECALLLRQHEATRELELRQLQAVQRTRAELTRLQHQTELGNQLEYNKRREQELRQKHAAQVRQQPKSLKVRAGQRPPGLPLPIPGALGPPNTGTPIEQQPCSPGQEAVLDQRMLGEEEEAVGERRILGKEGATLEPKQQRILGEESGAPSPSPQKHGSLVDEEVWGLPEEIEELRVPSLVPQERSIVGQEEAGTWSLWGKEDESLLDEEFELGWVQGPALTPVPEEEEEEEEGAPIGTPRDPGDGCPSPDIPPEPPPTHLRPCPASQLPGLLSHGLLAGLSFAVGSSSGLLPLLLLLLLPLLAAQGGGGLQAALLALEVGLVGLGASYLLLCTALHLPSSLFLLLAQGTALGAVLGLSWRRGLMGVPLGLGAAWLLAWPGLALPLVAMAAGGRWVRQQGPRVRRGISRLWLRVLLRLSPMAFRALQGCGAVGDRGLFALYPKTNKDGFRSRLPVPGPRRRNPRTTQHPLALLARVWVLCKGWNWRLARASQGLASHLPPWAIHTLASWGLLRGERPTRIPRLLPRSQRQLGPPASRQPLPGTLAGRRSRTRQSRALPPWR
As to conditions: at 1 µM.

The target of test [7] is T3, Serine/threonine-protein kinase TAO2 (Homo sapiens). The note with it: at 10 µM.
Test [8] has as its target T4, Serine/threonine-protein kinase TAO3 (Homo sapiens) (UniProt Q9H2K8).
T4 sequence (whole entry): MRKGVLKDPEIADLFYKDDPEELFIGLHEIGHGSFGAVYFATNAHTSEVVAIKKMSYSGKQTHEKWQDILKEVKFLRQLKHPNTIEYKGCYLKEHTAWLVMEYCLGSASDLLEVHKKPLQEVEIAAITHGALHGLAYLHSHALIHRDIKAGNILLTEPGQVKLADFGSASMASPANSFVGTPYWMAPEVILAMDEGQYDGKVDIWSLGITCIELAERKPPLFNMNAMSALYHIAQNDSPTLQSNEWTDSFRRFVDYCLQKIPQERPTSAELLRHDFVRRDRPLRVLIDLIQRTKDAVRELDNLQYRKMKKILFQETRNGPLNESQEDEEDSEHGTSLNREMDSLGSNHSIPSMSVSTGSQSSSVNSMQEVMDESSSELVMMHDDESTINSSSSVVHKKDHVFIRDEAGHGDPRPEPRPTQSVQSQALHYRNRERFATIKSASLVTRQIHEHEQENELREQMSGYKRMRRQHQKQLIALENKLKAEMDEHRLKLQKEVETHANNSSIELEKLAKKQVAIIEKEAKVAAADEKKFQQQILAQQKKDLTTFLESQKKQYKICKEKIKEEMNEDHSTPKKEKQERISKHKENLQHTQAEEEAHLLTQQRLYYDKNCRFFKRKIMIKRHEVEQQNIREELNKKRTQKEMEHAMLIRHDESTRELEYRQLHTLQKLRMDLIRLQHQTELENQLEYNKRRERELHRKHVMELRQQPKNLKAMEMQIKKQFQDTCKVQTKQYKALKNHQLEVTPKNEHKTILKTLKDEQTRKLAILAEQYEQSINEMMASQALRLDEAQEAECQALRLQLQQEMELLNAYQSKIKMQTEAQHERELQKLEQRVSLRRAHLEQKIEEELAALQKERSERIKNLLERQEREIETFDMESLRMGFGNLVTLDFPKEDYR
The note with it: at 1 µM.

Test [9] has as its target T4, Serine/threonine-protein kinase TAO3 (Homo sapiens). As to conditions: at 10 µM.
Test [10] addresses T5, Serine/threonine-protein kinase TBK1 (Homo sapiens) (UniProt Q9UHD2).
T5 sequence (whole entry): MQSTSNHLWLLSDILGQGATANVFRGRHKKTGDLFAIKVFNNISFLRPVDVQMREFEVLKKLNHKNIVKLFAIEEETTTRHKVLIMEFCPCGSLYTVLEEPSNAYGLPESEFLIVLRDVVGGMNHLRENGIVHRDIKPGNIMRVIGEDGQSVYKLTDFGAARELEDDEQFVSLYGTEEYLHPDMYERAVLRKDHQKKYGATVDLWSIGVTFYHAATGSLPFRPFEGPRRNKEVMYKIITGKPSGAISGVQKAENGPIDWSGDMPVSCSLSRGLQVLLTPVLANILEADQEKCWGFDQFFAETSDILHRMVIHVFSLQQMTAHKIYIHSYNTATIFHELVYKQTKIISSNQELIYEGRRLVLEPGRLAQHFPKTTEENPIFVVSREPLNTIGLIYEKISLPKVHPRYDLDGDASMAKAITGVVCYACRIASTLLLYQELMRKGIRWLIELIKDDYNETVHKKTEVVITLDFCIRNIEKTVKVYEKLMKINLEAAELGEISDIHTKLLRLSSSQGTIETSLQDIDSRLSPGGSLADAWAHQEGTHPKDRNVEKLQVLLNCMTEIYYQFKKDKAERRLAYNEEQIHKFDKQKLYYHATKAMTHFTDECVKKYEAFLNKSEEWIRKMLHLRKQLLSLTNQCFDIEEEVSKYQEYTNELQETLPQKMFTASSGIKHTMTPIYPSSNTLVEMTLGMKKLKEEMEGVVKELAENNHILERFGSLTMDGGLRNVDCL
As to conditions: at 1 µM.

Data on one compound can be found in ChEMBL document CHEMBL2218924, “A broad activity screen in support of a chemogenomic map for kinase signalling research and drug discovery” (Biochem J, 2013).

For `O=C1NC(=O)/C(=C\c2ccc3nccnc3c2)S1`, the residual activity in [1] was 92%; in [2] it was 94%; in test [3], 93%; in [4], 71%; in [5], 14%; in test [6], 99%. For the same compound, the residual activity in test [7] was found to be 44%; in test [8], 72%; in [9], 16%; in [10], 56%.
